The values that follow come from PubChem BioAssay.

Assay [1] in a line: antimalarial activity against Dd2 strain (AID 2302;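 active means growth inhibition above 50% at the single 2 µM test dose, taken to imply half-maximal potency below 2 µM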;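 further: 0% = DMSO untreated growth and 100% = chloroquine plus artemisinin killed control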). To be noted: P. falciparum Dd2 in RBCs, LDH growth readout, 72 h; at 2 µM; stronger effect = higher value.
Assay [2] in a line: human hepatoma cell viability loss – ATP luminescence, cytotoxicity control for P. falciparum antimalarial project, primary screen (AID 2303;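 active means inhibition above 50%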;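 further: 0% = DMSO wells and 100% = digitonin-killed cells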). To be noted: HepG2 viability, 24-48 h, at 10 µM, stronger effect = higher value.
Assay [3] addresses L-lactate dehydrogenase (Plasmodium falciparum (isolate CDC / Honduras)) (UniProt Q27743). As to the kind of experiment: PfLDH activity inhibition – cell lysate, 3D7 strain, counter-screen for P. falciparum growth inhibition project (AID 2304).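 Further: 0% = vehicle and 100% = reference inhibitor.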 To be noted: P. falciparum 3D7 crude extract, LDH APAD/NBT absorbance; at 2 µM; stronger effect = higher value. For orientation: A counterscreen serves to expose hits that act by an unwanted route or on another target.

A short description of assay [4]: inhibition of 3D7 malaria parasite growth – strain 3D7 (AID 2306).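 Further: 0% = DMSO wells and 100% = chloroquine plus artemisinin control wells.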 To be noted: P. falciparum 3D7 erythrocytic growth, LDH absorbance, 72 h; at 2 µM; stronger effect = higher value.
For assay [5], the target named is Calcium-dependent protein kinase 1 (Plasmodium falciparum (isolate 3D7)) (UniProt P62344). As to the kind of experiment: PfCDPK1 kinase inhibitors, biochemical, TCAMS library (AID 1159585; cut-off not given, nearly all actives have IC50 up to about 0.98 µM;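 further: inhibitors leave more ATP so luminescence rises with inhibition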). To be noted: recombinant PfCDPK1, Kinase-Glo ATP depletion luminescence. On the technique in general: Kinase-Glo reads ATP consumption through a luciferase reaction.
In assay [6] the target is Plasmodium falciparum protein kinase 6 (PK6, PF3D7_1337100) (UniProt Q8IDW1). As to the kind of experiment: PfPK6 kinase inhibitors, biochemical, TCAMS library (AID 1159586). To be noted: recombinant PfPK6, Kinase-Glo ATP depletion luminescence.
Assay [7] has as its target Protein kinase 7 (PK7), Plasmodium falciparum 3D7 (PF3D7_0213400) (UniProt Q7YTF7). The assay is described as follows: inhibition of Plasmodium PK7 catalytic activity – biochemical, TCAMS antimalarial set, Kinase-Glo luminescence (AID 1159587). To be noted: recombinant PfPK7, Kinase-Glo ATP depletion luminescence.
Assay [8] has as its target Calcium-dependent protein kinase 4 (Plasmodium falciparum (isolate 3D7)) (UniProt Q8IBS5). The assay is described as follows: PfCDPK4 kinase inhibitors, biochemical, TCAMS library (AID 1159588; cut-off not given, nearly all actives have IC50 up to about 0.91 µM). To be noted: recombinant PfCDPK4, Kinase-Glo ATP depletion luminescence.

Broadly, the inhibition is the change of the read-out against control, counted positive when it falls.

Unmarked numbers belong to inactive results. For some of these results: Measured potencies and affinities stand elsewhere. The source made the active and inactive calls. Unless noted, how the calls were made is not given here.

Sequence of Calcium-dependent protein kinase 1 (Plasmodium falciparum (isolate 3D7)) (P62344 whole entry, looked up): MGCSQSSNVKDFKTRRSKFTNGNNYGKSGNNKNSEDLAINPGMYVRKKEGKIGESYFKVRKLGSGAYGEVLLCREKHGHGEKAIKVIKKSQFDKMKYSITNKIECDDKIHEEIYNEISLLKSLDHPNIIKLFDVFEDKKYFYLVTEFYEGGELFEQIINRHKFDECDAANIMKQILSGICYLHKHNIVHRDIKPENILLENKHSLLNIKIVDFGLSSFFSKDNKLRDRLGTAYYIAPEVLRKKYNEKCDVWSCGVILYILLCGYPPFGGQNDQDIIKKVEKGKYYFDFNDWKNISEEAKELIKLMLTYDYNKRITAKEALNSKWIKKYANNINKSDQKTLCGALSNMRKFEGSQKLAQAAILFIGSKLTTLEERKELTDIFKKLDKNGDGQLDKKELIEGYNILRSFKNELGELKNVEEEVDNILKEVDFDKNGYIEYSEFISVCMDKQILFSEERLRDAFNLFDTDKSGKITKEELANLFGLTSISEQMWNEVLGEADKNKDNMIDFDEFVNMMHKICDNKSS
Sequence of Protein kinase 7 (PK7), Plasmodium falciparum 3D7 (PF3D7_0213400) (Q7YTF7 1-343): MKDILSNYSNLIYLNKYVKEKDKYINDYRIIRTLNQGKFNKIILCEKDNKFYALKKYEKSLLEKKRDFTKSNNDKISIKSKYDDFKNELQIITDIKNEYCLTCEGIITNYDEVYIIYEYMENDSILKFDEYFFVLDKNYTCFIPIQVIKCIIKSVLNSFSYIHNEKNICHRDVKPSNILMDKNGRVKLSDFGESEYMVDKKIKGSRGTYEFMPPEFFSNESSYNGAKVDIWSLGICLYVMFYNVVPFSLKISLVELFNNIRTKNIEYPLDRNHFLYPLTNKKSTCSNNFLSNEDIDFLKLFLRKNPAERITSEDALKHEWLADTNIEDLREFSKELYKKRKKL
Sequence of L-lactate dehydrogenase (Plasmodium falciparum (isolate CDC / Honduras)) (Q27743 whole entry, looked up): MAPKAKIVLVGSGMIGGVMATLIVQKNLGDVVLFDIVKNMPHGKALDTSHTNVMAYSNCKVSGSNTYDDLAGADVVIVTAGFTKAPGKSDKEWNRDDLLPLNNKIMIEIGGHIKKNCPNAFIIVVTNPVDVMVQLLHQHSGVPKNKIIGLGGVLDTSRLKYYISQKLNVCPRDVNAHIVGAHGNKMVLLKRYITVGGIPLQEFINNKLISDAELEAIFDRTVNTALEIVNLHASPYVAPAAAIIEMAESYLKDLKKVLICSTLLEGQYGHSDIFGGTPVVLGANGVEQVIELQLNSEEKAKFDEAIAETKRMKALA
Sequence of Calcium-dependent protein kinase 4 (Plasmodium falciparum (isolate 3D7)) (Q8IBS5 whole entry, looked up): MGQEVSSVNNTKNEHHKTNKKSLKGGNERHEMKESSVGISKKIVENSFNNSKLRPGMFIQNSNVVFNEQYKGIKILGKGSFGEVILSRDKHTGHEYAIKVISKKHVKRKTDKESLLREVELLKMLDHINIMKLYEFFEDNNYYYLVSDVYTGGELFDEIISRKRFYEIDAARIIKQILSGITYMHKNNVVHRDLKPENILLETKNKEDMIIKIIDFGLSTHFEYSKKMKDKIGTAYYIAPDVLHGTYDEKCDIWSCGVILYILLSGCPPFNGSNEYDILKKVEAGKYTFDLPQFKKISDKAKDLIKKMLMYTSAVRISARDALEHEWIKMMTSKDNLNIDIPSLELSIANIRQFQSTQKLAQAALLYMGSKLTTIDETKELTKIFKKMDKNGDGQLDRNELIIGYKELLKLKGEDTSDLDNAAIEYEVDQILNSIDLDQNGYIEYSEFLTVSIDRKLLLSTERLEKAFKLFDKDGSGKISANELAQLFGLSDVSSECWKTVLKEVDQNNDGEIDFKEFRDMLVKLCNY
Sequence of Plasmodium falciparum protein kinase 6 (PK6, PF3D7_1337100) (Q8IDW1 1-305): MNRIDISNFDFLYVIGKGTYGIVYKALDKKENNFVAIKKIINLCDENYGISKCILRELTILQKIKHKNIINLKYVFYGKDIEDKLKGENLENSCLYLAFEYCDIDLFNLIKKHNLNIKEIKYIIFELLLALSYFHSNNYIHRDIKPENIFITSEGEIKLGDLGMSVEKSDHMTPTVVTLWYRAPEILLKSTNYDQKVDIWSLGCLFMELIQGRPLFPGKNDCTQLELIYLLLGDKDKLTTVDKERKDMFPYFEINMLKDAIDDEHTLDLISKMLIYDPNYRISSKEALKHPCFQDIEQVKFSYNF

In the case of `C[C@H](Cc1ccc(OCCCCCCOc2ccc(C[C@@H](C)N[C@H](C)c3ccccc3)cc2)cc1)NC[C@H](O)c1cccc(Cl)c1`, the growth inhibition in assay [1] was 98% (active); in assay [4], 99% (active). Moreover, the values for the inhibition in assay [2] and in assay [3] were 99% (active) and -4%, respectively. In addition, the outcome in assay [5], in assay [6], in assay [7] and in assay [8] was inactive.

`COc1ccc(CN2CCC(N3CC(c4ccccc4)(c4ccccc4)OCC3=O)C2)c(O)c1` (stereo not given): the growth inhibition in assay [1] was 27%; in assay [4], 96% (active). The inhibition in assay [2] was 10%; in assay [3], 3%. The result in assay [5], in assay [6], in assay [7] and in assay [8] was inactive.

As for `CCOC(=O)c1cn(CC)c2cc(O[C@@H]3CCN(C(=O)OC(C)(C)C)C3)ccc2c1=O`, the growth inhibition in assay [1] was 94% (active); in assay [4] it was 97% (active). Besides, the inhibition in assay [2] was 13%; in assay [3] it was -8%. In addition, the result in assay [5], in assay [6], in assay [7] and in assay [8] was inactive.

Take `NC(=O)c1cccc(Nc2nccc(Nc3ccc4[nH]c(-c5ccccc5)cc4c3)n2)c1`: the growth inhibition is 98% (active) in assay [1] and 101% (active) in assay [4]. The figures for the inhibition in assay [2] and in assay [3] were 28% and -2%, respectively. Besides, the outcome in assay [5], in assay [6], in assay [7] and in assay [8] was inactive.

`Cc1cc(F)ccc1Nc1nc(N(C)c2ccccc2)c2cc(OCCN(C)C)ccc2n1`: the growth inhibition in assay [1] was 55% (active); in assay [4] it was 94% (active). In addition, the inhibition in assay [2] was 37%; in assay [3], 3%. Besides, the outcome in assay [5], in assay [6], in assay [7] and in assay [8] was inactive.

In the case of `N#Cc1ccc(-c2ccc3nc(N4CCCN(C5CCC5)CC4)ccc3c2)cc1`, the growth inhibition in assay [1] was 14%; in assay [4], 96% (active). Also, the inhibition in assay [2] is 36%; in assay [3], -2%. Also, the outcome in assay [5], in assay [6], in assay [7] and in assay [8] was inactive.

For the compound `CCc1ccccc1N1CCN(CCCC(=O)c2ccc(NC(=O)c3cc(Cl)cc(Cl)c3)cc2)CC1`, the growth inhibition in assay [1] is 46%; in assay [4], 99% (active). In addition, the values for the inhibition in assay [2] and in assay [3] were 16% and 1%, respectively. For the same compound, the result in assay [5], in assay [6], in assay [7] and in assay [8] was inactive.

Take `CCCc1ccc(S(=O)(=O)Nc2ccc3c(c2)CCC3)cc1`: the figures for the growth inhibition in assay [1] and in assay [4] were -1% and 96% (active), respectively. The values for the inhibition in assay [2] and in assay [3] were 8% and 1%, respectively. In addition, the outcome in assay [5], in assay [6], in assay [7] and in assay [8] was inactive.

With `O=c1cc(NCCCNC2CCOc3c(Cl)cc(Cl)cc32)[nH]c2ccccc12` (stereo not given), the growth inhibition was 88% (active) in assay [1] and 100% (active) in assay [4]. For the same compound, the results for the inhibition in assay [2] and in assay [3] were -7% and -3%, respectively. Also, the outcome in assay [5], in assay [6], in assay [7] and in assay [8] was inactive.

As for `CC(C)CNCc1ccc(-c2ccc(CNC3CCN(Cc4ccccc4)CC3)cc2)cc1`, the results for the growth inhibition in assay [1] and in assay [4] were 96% (active) and 100% (active), respectively. Moreover, the inhibition is 16% in assay [2] and 4% in assay [3]. Besides, the outcome in assay [5], in assay [6], in assay [7] and in assay [8] was inactive.

On to `Cc1cc(OCCCN2CCC(NS(=O)(=O)c3cc(Br)c(Cl)s3)CC2)c2ccccc2n1`, for which the figures for the growth inhibition in assay [1] and in assay [4] were 39% and 95% (active), respectively. Moreover, the inhibition in assay [2] is 5%; in assay [3] it was 3%. For the same compound, the outcome in assay [5], in assay [6], in assay [7] and in assay [8] was inactive.

Regarding `CCC(C)CN1CCCN(c2ccc(NC(=O)c3cccs3)cc2)CC1` (stereo not given), the growth inhibition in assay [1] is 95% (active); in assay [4], 91% (active). In addition, the inhibition is 4% in assay [2] and -2% in assay [3]. Moreover, the outcome in assay [5], in assay [6], in assay [7] and in assay [8] was inactive.

For `COc1ccc2nccc([C@@H](O)CN3CCC(NCc4cc5ccc(C#N)cc5[nH]4)CC3)c2c1`, the growth inhibition in assay [1] was 39%; in assay [4], 100% (active). Besides, the inhibition in assay [2] was 31%; in assay [3], 0%. The result in assay [5], in assay [6], in assay [7] and in assay [8] was inactive.

As for `CCCNC(=O)Nc1ccc(N(C)c2ccnc(NC3CC3)n2)cc1`, the figures for the growth inhibition in assay [1] and in assay [4] were 88% (active) and 100% (active), respectively. The inhibition in assay [2] is 28%; in assay [3], -2%. The result in assay [5], in assay [6], in assay [7] and in assay [8] was inactive.

In the case of `CCN1CCN(CCNc2c3ccccc3nc3ccccc23)CC1`, the growth inhibition was 8% in assay [1] and 93% (active) in assay [4]. Also, the inhibition is 45% in assay [2] and 0% in assay [3]. Further, the result in assay [5], in assay [6], in assay [7] and in assay [8] was inactive.

`FC(F)(F)c1ccc2nc(-c3ccc(-c4ccc(CNCCN5CCNCC5)cc4)s3)[nH]c2c1`: the growth inhibition is 79% (active) in assay [1] and 94% (active) in assay [4]. Besides, the inhibition was 17% in assay [2] and -2% in assay [3]. Also, the result in assay [5], in assay [6], in assay [7] and in assay [8] was inactive.

In the case of `CN(Cc1cccc(F)c1)C1CCN(c2cc(NC(=O)c3cccc(F)c3)ccn2)CC1`, the growth inhibition was 13% in assay [1] and 94% (active) in assay [4]. The inhibition in assay [2] is 12%; in assay [3] it was 3%. Also, the result in assay [5], in assay [6], in assay [7] and in assay [8] was inactive.

Regarding `CCCCc1cc(=O)oc2cc(C)cc(OCc3ccccc3F)c12`, the growth inhibition in assay [1] is 78% (active); in assay [4] it was 92% (active). In addition, the values for the inhibition in assay [2] and in assay [3] were 8% and -1%, respectively. The result in assay [5], in assay [6], in assay [7] and in assay [8] was inactive.

Consider `Cc1ccc(NC(=O)Nc2ccc(Cl)c(C(F)(F)F)c2)cc1-c1ccc(C(=O)NCCN2CCOCC2)cc1`, for which the growth inhibition was 31% in assay [1] and 98% (active) in assay [4]. Moreover, the results for the inhibition in assay [2] and in assay [3] were 52% (active) and 0%, respectively. In addition, the result in assay [5], in assay [6], in assay [7] and in assay [8] was inactive.

As to `C=CCn1c(=N)c(C(=O)NC2CCCCC2)cc2c(=O)n3cccc(C)c3nc21`, the growth inhibition in assay [1] was 58% (active); in assay [4], 92% (active). Further, the inhibition in assay [2] is 0%; in assay [3] it was 4%. Moreover, the outcome in assay [5], in assay [6], in assay [7] and in assay [8] was inactive.
